Experimental data published in PubChem BioAssay AID687043 (Milwaukee Institute for Drug Discovery, 2013).
Screen size: about 16,000 compounds; about 250 (1.6%) were called active.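 The calls were made as follows: active = inhibition above the average over every tested compound plus 3 SD (cut at about 40% in these data); inactive = the rest.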 Shown is part of a subset that was picked to be rich in actives.

tested on: Hepatitis C virus NS3 helicase; test: HCV NS3 helicase inhibitors, primary screen, biochemical, fluorescence polarization, ChemBridge library (AID 687043); conditions: NS3h Cy5-dT15 DNA binding, at 100 µM, hits give high values

Q: `CCOc1cc(C=C2C(=O)NC(=O)NC2=O)cc(Br)c1OCCOc1ccccc1C` was tested. Which inhibition did it give?
A: 51.3% (active)

Q: How did the inhibition turn out when `COc1cccc(CN2CCN(Cc3ccccc3OC)CC2)c1` was run?
A: -10.1% (inactive)

Q: How did the inhibition turn out when `COc1cc(C)cc2oc(=O)c3c(c12)CCC3` was run?
A: -2.5% (inactive)

Q: For `Cc1ccccc1CN1CCN(C(=O)COc2ccc(Cl)cc2)CC1`, which inhibition is on record?
A: 8.5% (inactive)

Q: With `Nc1ccc(Cc2ccc(N)c(Cl)c2)cc1Cl` as the compound, how does the inhibition read?
A: 7.3% (inactive)
